Laboratory results as given in PubChem BioAssay (NCATS).
Inconclusive results are not listed. Where a call stands in place of a potency, no number is given. Where a structure was tested more than once in an assay, its records may differ in their call. Active and inactive are the calls of the source. The call rests on the fitted dose curve; in most records, active means well fitted curve in the direction sought with a large enough effect; inconclusive means small, poorly fitted or top-dose-only effect, or another doubt; inactive means no such curve, though single readings can be large; an effect the other way counts as inactive or inconclusive.

The molecules below were run against Metallo-beta-lactamase type 2 (Klebsiella pneumoniae) (UniProt C7C422) (assay: qHTS to identify inhibitors of the New Delhi Metallo-beta-lactamase (NDM): assay validation screen against the NCATS LOPAC Collection (AID 1794843;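 on activity change, negative = inhibition: nitrocefin turnover by NDM-1 measured as 485 nm absorbance at plateau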)). Settings: NDM-1 enzyme, nitrocefin hydrolysis, absorbance 485 nm; series mostly up to 38.4 µM; activity change, negative = inhibition: at the top concentration.
How it was run: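 Enzyme 2 nM final, 50 mM HEPES pH 7.0, 1 uM ZnSO4, 0.01% Tween20; cpds in DMSO, preincub w/ enzyme; + nitrocefin (50 uM stock); A485 at plateau; no-enzyme column as blank.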
Potency means the concentration at half of the fitted maximal effect.

Chain of Metallo-beta-lactamase type 2 (Klebsiella pneumoniae) (C7C422 whole entry, looked up): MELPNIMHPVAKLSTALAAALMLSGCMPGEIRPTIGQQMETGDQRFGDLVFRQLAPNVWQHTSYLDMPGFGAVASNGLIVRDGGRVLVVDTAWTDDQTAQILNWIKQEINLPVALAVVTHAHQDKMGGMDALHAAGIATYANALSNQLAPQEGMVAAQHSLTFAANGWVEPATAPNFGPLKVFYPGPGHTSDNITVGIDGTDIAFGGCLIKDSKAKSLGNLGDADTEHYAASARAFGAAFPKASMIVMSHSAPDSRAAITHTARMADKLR

SMILES | activity change, negative = inhibition | Potency
CCN(CC)CCNC(=O)c1ccc(N)cc1 | -2.67% (inactive) | 
Clc1ccc(C(c2ccc(Cl)cc2)n2cc[n+](CC(OCc3ccc(Cl)cc3Cl)c3ccc(Cl)cc3Cl)c2)cc1 (centres undefined) | 7.66% (inactive) | 
O=C(O)CCc1nc(-c2ccccc2)c(-c2ccccc2)o1 | -1.59% (inactive) | 
CN(C)CCC(c1ccccc1)c1ccccn1 (centres undefined) | -8.64% (inactive) | 
Clc1ccc(Cn2c(CN3CCCC3)nc3ccccc32)cc1 | -3.88% (inactive) | 
CC1=C(/C=C/C(C)=C/C=C/C(C)=C/C(=O)Nc2ccc(O)cc2)C(C)(C)CCC1 | 0.446% (inactive) | 
COc1cccc(-c2cc(=O)c3ccccc3o2)c1N | 1.15% (inactive) | 
CC(C)NCC(O)COc1cccc2[nH]ccc12 (centres undefined) | 1.39% (inactive) | 
CCN1CCC[C@H]1CNC(=O)c1cc(S(N)(=O)=O)ccc1OC | 1.78% (inactive) | 
CCCNC(=O)NS(=O)(=O)c1ccc(Cl)cc1 | 1.23% (inactive) | 
NCCS | -2.12% (inactive) | 
CCN(CC)CCOC(=O)c1ccc(N)cc1 | -3.83% (inactive) | 
COc1ccccc1N1CCN(CCCNc2cc(=O)n(C)c(=O)n2C)CC1 | 0.0819% (inactive) | 
COC(=O)[C@@H]1[C@H]2C[C@H]3c4[nH]c5ccccc5c4CCN3C[C@@H]2CC[C@@H]1O | 0.16% (inactive) | 
CC(=O)c1ccc(S(=O)(=O)NC(=O)NC2CCCCC2)cc1 | 7.07% (inactive) | 
C[N+](C)(C)CCCCCC[N+](C)(C)C |  | inactive
CC(C)(C)c1ccc(C(O)CCCN2CCC(C(O)(c3ccccc3)c3ccccc3)CC2)cc1 (centres undefined) | 5.29% (inactive) | 
CC/C(=C(\c1ccccc1)c1ccc(OCCN(C)C)cc1)c1ccccc1 |  | 14.1 µM (active) and inactive
NC(N)=Nc1nc(CSCC/C(N)=N/S(N)(=O)=O)cs1 | 5.35% (inactive) | 
CC(=O)O[C@]1(C(C)=O)CC[C@H]2[C@@H]3C=C(Cl)C4=CC(=O)[C@@H]5C[C@@H]5[C@]4(C)[C@H]3CC[C@@]21C | -1.1% (inactive) | 
O=C(NCCN1CCOCC1)c1ccc(Cl)cc1 | -10.4% (inactive) | 
CCCCC1C(=O)N(c2ccccc2)N(c2ccccc2)C1=O | 0.346% (inactive) | 
CCN(CC)C(=O)c1ccc(O)c(OC)c1 | -0.384% (inactive) | 
CCn1cc(C(=O)O)c(=O)c2ccc(C)nc21 | -17.2% (inactive) | 

Each molecule was assayed against Glutathione peroxidase 1 (Homo sapiens) (UniProt P07203) (assay: Primary qHTS Assay for Inhibitors of Recombinant Selenoprotein Glutathione Peroxidase 1 (GPX1) (AID 1845191; further: nearly all actives have a fitted effect of over 65% in size)). Settings: recombinant GPX1, GR-coupled NADPH fluorescence, 15 min; series mostly up to 48.8 µM; activity, negative = inhibition: at the top concentration.
How it was run: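 GPX1 10 nM, GR 100 nM, GSH 1 mM, NADPH 0.5 mM, CHP 0.5 mM (final). 30-min cpd preincubation, RT. Ex340/Em450 read t=0, t=15 min.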

Chain of Glutathione peroxidase 1 (Homo sapiens) (P07203 whole entry, looked up): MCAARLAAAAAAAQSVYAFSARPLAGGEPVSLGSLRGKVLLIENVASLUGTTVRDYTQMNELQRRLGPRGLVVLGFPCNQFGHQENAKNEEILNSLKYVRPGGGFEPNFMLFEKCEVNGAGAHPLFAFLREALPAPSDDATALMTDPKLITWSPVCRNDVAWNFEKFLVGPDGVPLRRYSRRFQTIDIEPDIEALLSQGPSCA

SMILES | Potency | outcome | activity, negative = inhibition
CCN(CC)CCNC(=O)c1ccc(N)cc1 | inactive |  | 
Clc1ccc(C(c2ccc(Cl)cc2)n2cc[n+](CC(OCc3ccc(Cl)cc3Cl)c3ccc(Cl)cc3Cl)c2)cc1 (centres undefined) | inactive |  | 
COc1ccc(-n2c(C)c([N+](=O)[O-])c3ccc(O)cc32)cc1 |  | inactive | 
CN(C)Cc1cccc(N=C(c2ccccc2)c2c(O)[nH]c3cc(C(=O)N(C)C)ccc23)c1 |  | inactive | 
O=C(O)CCc1nc(-c2ccccc2)c(-c2ccccc2)o1 | inactive |  | 
CN(C)CCC(c1ccccc1)c1ccccn1 (centres undefined) | inactive |  | 
OC[C@@H](O)[C@H](O)[C@H](O)[C@@H](O)CO |  | inactive | 
Clc1ccc(Cn2c(CN3CCCC3)nc3ccccc32)cc1 | inactive |  | 
CC1=C(/C=C/C(C)=C/C=C/C(C)=C/C(=O)Nc2ccc(O)cc2)C(C)(C)CCC1 | inactive |  | 
CC(=O)OC1C(C)OC(Oc2c(-c3ccc(O)cc3)oc3cc(O)cc(O)c3c2=O)C(O)C1OC(C)=O (centres undefined) |  | inactive | 
COc1cccc(-c2cc(=O)c3ccccc3o2)c1N | inactive |  | 
CC(C)NCC(O)COc1cccc2[nH]ccc12 (centres undefined) | inactive |  | 
CCN1CCC[C@H]1CNC(=O)c1cc(S(N)(=O)=O)ccc1OC | inactive |  | 
Cc1ccc(/C=N/NC(=O)c2ccccc2Oc2ccccc2)o1 |  | inactive | 
CCCNC(=O)NS(=O)(=O)c1ccc(Cl)cc1 | inactive |  | 
NCCS |  | inactive | 
CCN(CC)CCOC(=O)c1ccc(N)cc1 |  |  | -15.7% (inactive)
COc1ccccc1N1CCN(CCCNc2cc(=O)n(C)c(=O)n2C)CC1 | inactive |  | 

SMILES | Potency | outcome | activity, negative = inhibition
COc1ncc(-c2ccc3nccc(-c4ccnnc4)c3c2)cc1NS(=O)(=O)c1ccc(F)cc1F | inactive |  | 
COC(=O)[C@@H]1[C@H]2C[C@H]3c4[nH]c5ccccc5c4CCN3C[C@@H]2CC[C@@H]1O | inactive |  | 
CC(=O)c1ccc(S(=O)(=O)NC(=O)NC2CCCCC2)cc1 | inactive |  | 
C[N+](C)(C)CCCCCC[N+](C)(C)C | inactive |  | 
CC(C)(C)c1ccc(C(O)CCCN2CCC(C(O)(c3ccccc3)c3ccccc3)CC2)cc1 (centres undefined) | inactive |  | 
CCOc1ccc(Nc2nc(-c3c(C)nc4ccccn34)cs2)cc1 |  | inactive | 
CC/C(=C(\c1ccccc1)c1ccc(OCCN(C)C)cc1)c1ccccc1 | inactive |  | 
c1cc(-c2sc(-c3ccncc3)c(-c3ccncc3)c2-c2ccncc2)ccn1 |  | inactive | 
CO[C@H]1C[C@@H]2CC[C@@H](C)[C@@](O)(O2)C(=O)C(=O)N2CCCC[C@@H]2C(=O)O[C@H]([C@@H](C)C[C@@H]2CC[C@H](O)[C@H](OC)C2)CC(=O)[C@H](C)C=C(C)[C@@H](O)[C@@H](OC)C(=O)[C@H](C)C[C@H](C)C=CC=CC=C1C |  | inactive | 
CC(=O)O[C@]1(C(C)=O)CC[C@H]2[C@@H]3C=C(Cl)C4=CC(=O)[C@@H]5C[C@@H]5[C@]4(C)[C@H]3CC[C@@]21C | inactive |  | 
O=C(O)Cc1cccc2ccccc12 |  |  | -23.2% (inactive)
O=C(NCCN1CCOCC1)c1ccc(Cl)cc1 | inactive |  | 
CCCCC1C(=O)N(c2ccccc2)N(c2ccccc2)C1=O |  |  | -18% (inactive)
CC(C)(C)Cn1c(N)nc2ccc(-c3[nH]c(C(C)(C)C)nc3-c3ccc(F)cc3)nc21 | 16.1 µM (active) |  | 
CCN(CC)C(=O)c1ccc(O)c(OC)c1 |  |  | 2.33% (inactive)
COC1CCC(N(C(=O)C2CCC(C)CC2)c2cc(C3=CCCCC3)sc2C(=O)O)CC1 (centres undefined) |  | inactive | 
CCn1cc(C(=O)O)c(=O)c2ccc(C)nc21 | inactive |  | 
